Granule exo inh = lytic granule exocytosis inhibition | 0.66% of 360,000 active | TALL-104 LAMP-1 surface exposure, flow cytometry; cells stimulated with thapsigargin and PMA | inhibition, % at 10 µM;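 active means inhibition above about 55%, limit read from the data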
VLA-4 inh = inhibition in a human VLA-4 binding assay. P13612. VLA-4 expressing cells, ligand binding flow cytometry. inhibition, % (about 7 µM as worked out from the volumes in the protocol). 0.2% of 330,000 active; in the data active means inhibition above about 50%
GASC-1 inh = blocks human GASC-1 demethylase activity. Q9H3R0. GST-JMJD2C(1-420) H3K9me3 demethylation, DELFIA europium. inhibition, % at 2.35 µM. 0.069% of 330,000 active. AID 2099;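 active means more than half of a compound's replicate wells show inhibition beyond 50%, single wells judged on their own value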;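 further: signal counts dimethyl H3K9 product captured on neutravidin plate; 0% = median of DMSO wells and 100% = 0.3 times that DMSO median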
HTR2A ag = mouse HTR2A agonism via beta-arrestin recruitment | P35363 | CHO-K1 mHTR2A beta-arrestin complementation, luminescence; percent of 30 µM serotonin response | activation, % at 7.6 µM | 0.66% of 360,000 active | AID 624169;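 active means activation above a run cutoff, the mean activation of all tested compounds plus 3 SD, cut at about 14% in these data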;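 further: 0% = plate median of compound wells and 100% = 30 µM serotonin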
V-ATPase pH = yeast V-ATPase proton transport regulation by pHLuorin. response, % at 10 µM. S. cerevisiae, pHLuorin cytosolic pH fluorescence. 0.37% of 350,000 active; in the data active means response mostly above about 7.3%, no sharp cut-off; inactive means mostly below about 5.4%; further: actives read high
MEX-5 binding = C. elegans MEX-5 TCR-2 RNA binding activity; AID 1832; 0.38% of 300,000 active; Q9XUB2; MEX-5/FITC-TCR2 RNA binding, fluorescence polarization; hits give low values; activity score (negative = inhibition of binding), % at 10 µM;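 active means inhibition past about -25% in most replicates, and total fluorescence under double the plate's negative control median, limit read from the data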;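 further: 0% = DMSO and -100% = 5 µM competing unlabeled TCR2 RNA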
Target sequence (Q9XUB2 whole entry, looked up): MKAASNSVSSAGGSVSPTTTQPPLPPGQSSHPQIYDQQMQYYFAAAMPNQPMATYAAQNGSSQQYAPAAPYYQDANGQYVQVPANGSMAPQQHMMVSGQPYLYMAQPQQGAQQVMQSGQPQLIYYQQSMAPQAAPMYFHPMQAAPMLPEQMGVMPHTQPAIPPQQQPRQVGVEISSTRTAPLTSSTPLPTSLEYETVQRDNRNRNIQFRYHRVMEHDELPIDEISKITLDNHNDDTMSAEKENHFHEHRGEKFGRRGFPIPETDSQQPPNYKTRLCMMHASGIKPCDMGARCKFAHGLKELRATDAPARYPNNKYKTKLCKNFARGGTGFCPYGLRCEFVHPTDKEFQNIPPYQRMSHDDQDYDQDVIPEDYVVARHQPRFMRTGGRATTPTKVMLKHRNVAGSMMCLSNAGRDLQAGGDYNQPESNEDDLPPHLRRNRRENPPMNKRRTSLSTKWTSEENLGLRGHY
MOR ag counter = activates human mu opioid receptor in HTR2A counterscreen. shares compounds with HTR2A ag. U2OS OPRM1 beta-arrestin PathHunter, luminescence; DMSO 0%, DAMGO 9.3 µM 100%. activation, % at 9.3 µM. 5.3% of 2,300 active;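 active means mean activation above the mean of DMSO-only wells plus 3 SD, cut at about 0.5% in these data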
HTR2A ag conf = mouse HTR2A agonism confirmed. shares compounds with HTR2A ag. CHO-K1 PathHunter beta-arrestin recruitment, luminescence; DMSO 0%, 30 µM serotonin 100%. activation, % at 7.6 µM. 19% of 2,300 active. AID 624381;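 active means mean activation across triplicates above the hit threshold derived in the original primary screen, cut at about 15% in these data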
* marks the source's active call; other numbers are inactive results; ! = not confirmed by another sample. Hits are enriched below; roughly 2.2% of the tested compounds scored in any of these assays.

How did C[C@@H]1CN([C@@H](C)CO)S(=O)(=O)c2ccc(Br)cc2O[C@@H]1CN(C)S(=O)(=O)c1cn(C)cn1 do in these assays?
Granule exo inh: -1; HTR2A ag: 17*; V-ATPase pH: 0; MOR ag counter: 0; HTR2A ag conf: -1

How did Nc1ncnc(N)c1N=Nc1ccccc1 do in these assays?
Granule exo inh: 10; VLA-4 inh: -14; GASC-1 inh: 6; HTR2A ag: 21*; V-ATPase pH: -2; MEX-5 binding: 1; MOR ag counter: -1; HTR2A ag conf: -2

Results for Cc1ccc(S(=O)(=O)N2CCC(C(=O)Nc3ccc(S(=O)(=O)N4CCCC4)cc3)CC2)cc1 ?
Granule exo inh: -2; VLA-4 inh: 8; GASC-1 inh: -12; HTR2A ag: 0; V-ATPase pH: -3; MEX-5 binding: -3

Results for COC(=O)C1C2C=CC3(CN(Cc4ccco4)C(=O)C13)O2 (stereo not given) ?
Granule exo inh: -5; VLA-4 inh: 5; GASC-1 inh: 0; HTR2A ag: 4; V-ATPase pH: 4; MEX-5 binding: 0

What do the screens show for `COc1ccc(S(=O)(=O)N2CCN(C(=O)c3ccc(C)o3)CC2)cc1`?
Granule exo inh: -14; VLA-4 inh: 0; GASC-1 inh: -8; HTR2A ag: 1; V-ATPase pH: 1; MEX-5 binding: -2

How did C[C@H]1CN([C@@H](C)CO)S(=O)(=O)c2ccc(Br)cc2O[C@@H]1CN(C)C(=O)c1cccnc1 do in these assays?
Granule exo inh: 1; HTR2A ag: -4; V-ATPase pH: -1

Results for C[C@H](CO)N1C[C@H](C)[C@@H](CN(C)S(=O)(=O)c2ccccc2)Oc2c(NC(=O)c3ccncc3)cccc2C1=O ?
Granule exo inh: -2; VLA-4 inh: 12; GASC-1 inh: 2; HTR2A ag: -1; V-ATPase pH: -5

What do the screens show for `COc1ccc(-c2cc(=O)oc3c(C)c(OC(C)C(=O)NCc4ccccn4)ccc23)cc1` (stereo not given)?
Granule exo inh: 3; VLA-4 inh: 24; GASC-1 inh: -22; HTR2A ag: -5; V-ATPase pH: -1; MEX-5 binding: -1

How did C/C(=N\Nc1ccc(Cl)c(C(=O)O)c1)c1cccs1 do in these assays?
Granule exo inh: -1; VLA-4 inh: 0; GASC-1 inh: 20; HTR2A ag: -3; V-ATPase pH: 1; MEX-5 binding: -4

How did O=C(Nc1ccc(Cl)cc1)c1ccco1 do in these assays?
Granule exo inh: -4; VLA-4 inh: 7; GASC-1 inh: -7; HTR2A ag: 15*; V-ATPase pH: -3; MEX-5 binding: 1; MOR ag counter: 0; HTR2A ag conf: -3

How did Cc1ccccc1-n1ccnc1SCC(=O)O do in these assays?
Granule exo inh: 2; VLA-4 inh: -10; GASC-1 inh: -2; HTR2A ag: 17*; MEX-5 binding: -1; MOR ag counter: -1; HTR2A ag conf: -5

How did O=C(NCC(=O)N1CCN(S(=O)(=O)c2ccc3c(c2)OCCO3)CC1)c1ccccc1F do in these assays?
Granule exo inh: -5; VLA-4 inh: 6; GASC-1 inh: 6; HTR2A ag: 15*; V-ATPase pH: 10; MOR ag counter: -1; HTR2A ag conf: -3

What do the screens show for `CCOC(=O)C(NC(=O)C1C(C)N1S(=O)(=O)c1ccc(C)cc1)C(=O)OCC` (stereo not given)?
Granule exo inh: 0; VLA-4 inh: 7; GASC-1 inh: -1; HTR2A ag: 16*; V-ATPase pH: 2; MEX-5 binding: 1; MOR ag counter: -1; HTR2A ag conf: -3

What do the screens show for `CC(C)C[C@H]1C(=O)N2CCC[C@H]2[C@]2(O)O[C@](NC(=O)[C@@H]3C=C4c5cccc6[nH]c(Br)c(c56)CC4N(C)C3)(C(C)C)C(=O)N12` (stereo not given in full)?
Granule exo inh: 1; VLA-4 inh: -15; GASC-1 inh: -4; HTR2A ag: 41*; V-ATPase pH: -14; MEX-5 binding: -4; MOR ag counter: 0; HTR2A ag conf: 127*

Source: PubChem BioAssay
